Read-out in test [1]: Collagen III, COL3A1 (gene 1281)
As to the kind of experiment: BSK_MyoF_CollagenIII: BioMAP Diversity Plus: MyoF Assay for Collagen III Biomarker Activity (AID 2284239). Particulars: primary human lung fibroblasts. An outline of the steps: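 Human lung fibroblasts were dosed with chemicals and, 24 hours later, collagen III was measured by ELISA. Activity was fitted in the positive direction against the DMSO negative-control baseline.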

Read-out in test [2]: Interleukin 17F (IL17F), IL17F (gene 112744)
As to the kind of experiment: BSK_BT_xIL17F: BioMAP Diversity Plus: BT Assay for Interleukin 17F (IL17F) Biomarker Activity (AID 2284243). Particulars: primary human B cells with PBMC. An outline of the steps:
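B cell/PBMC co-culture (human primary), 24 h compound exposure; sIL-17F by Luminex xMAP; gain-of-signal fit vs DMSO baseline.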

Read-out in test [3]: Actin alpha 1 (ACTA1), ACTA1 (gene 58)
As to the kind of experiment: BSK_MyoF_ACTA1: BioMAP Diversity Plus: MyoF Assay for Actin alpha 1 (ACTA1) Biomarker Activity (AID 2284244). Particulars: primary human lung fibroblasts. The method, boiled down: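 ELISA read-out of a-SMA in primary human lung fibroblast cultures, 24 h post-dosing. Activity scored in the positive direction versus DMSO baseline.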

Read-out in test [4]: Interleukin 2 (IL2), IL2 (gene 3558)
As to the kind of experiment: BSK_BT_xIL2: BioMAP Diversity Plus: BT Assay for Interleukin 2 (IL2) Biomarker Activity (AID 2284245). The conditions noted are these: primary human B cells with PBMC. The method, boiled down: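 Readout: supernatant IL-2 via Luminex xMAP after 24 h chemical dosing of a B cell/PBMC primary human co-culture. DMSO serves as negative control and baseline; increases in signal were fitted.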

Read-out in test [5]: Basic fibroblast growth factor (bFGF), FGF2 (gene 2247)
As to the kind of experiment: BSK_MyoF_bFGF: BioMAP Diversity Plus: MyoF Assay for Basic fibroblast growth factor (bFGF) Biomarker Activity (AID 2284246). The conditions noted are these: primary human lung fibroblasts. An outline of the steps: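 Primary human lung fibroblast culture, 24 h compound exposure; ELISA read-out of bFGF. Positive-direction fit vs DMSO baseline. Cytotoxicity: SRB stain (0.1% SRB, 10% TCA fixation, 560 nm) in parallel wells.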

Read-out in test [6]: Collagen IV, COL4A1 (gene 1282)
As to the kind of experiment: BSK_MyoF_CollagenIV: BioMAP Diversity Plus: MyoF Assay for Collagen IV Biomarker Activity (AID 2284247). The conditions noted are these: primary human lung fibroblasts. The method, boiled down:
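ELISA read-out of Collagen IV in lung fibroblast cultures, 24 h post-dosing; gain of signal relative to DMSO vehicle baseline defines activity.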

Read-out in test [7]: Plasminogen activator inhibitor-1 (PAI1), SERPINE1 (gene 5054)
As to the kind of experiment: BSK_MyoF_PAI1: BioMAP Diversity Plus: MyoF Assay for Plasminogen activator inhibitor-1 (PAI1) Biomarker Activity (AID 2284256).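 For outcome: PAI-1 protein level measured by ELISA in fibroblast cultures; PAI-1 read 24 h after compound addition.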 Particulars: primary human lung fibroblasts. The method, boiled down:
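ELISA read-out of PAI-1 from primary human lung fibroblast cultures 24 h after dosing; gain-of-signal fit versus DMSO control.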

Read-out in test [8]: Interleukin-8 (IL8), CXCL8 (gene 3576)
As to the kind of experiment: BSK_MyoF_IL8: BioMAP Diversity Plus: MyoF Assay for Interleukin-8 (IL8) Biomarker Activity (AID 2284261). Particulars: primary human lung fibroblasts. The method, boiled down:
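ELISA read-out of IL-8 from primary human lung fibroblasts, 24 h post-dose; positive-direction curve fitting relative to DMSO vehicle baseline.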

The nature of test [9]: BSK_MyoF_SRB: Viability Assessment in the BioMAP Diversity Plus: MyoF Assay (AID 2284267).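 Note: total protein by SRB absorbance in parallel cultures as cytotoxicity measure; cells assessed 24 h after compound addition.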 The conditions noted are these: primary human lung fibroblasts. The method, boiled down:
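Lung fibroblast cultures, 24 h post-dose; fix 10% TCA, stain 0.1% SRB, read 560 nm. Signal = total protein as cytotoxicity measure; fitted relative to DMSO negative control.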

Read-out in test [10]: Matrix Metallopeptidase 1 (MMP1), MMP1 (gene 4312)
As to the kind of experiment: BSK_MyoF_MMP1: BioMAP Diversity Plus: MyoF Assay for Matrix Metallopeptidase 1 (MMP1) Biomarker Activity (AID 2284268). Particulars: primary human lung fibroblasts. An outline of the steps:
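ELISA readout of MMP1 in primary human lung fibroblast cultures, 24 h post-dosing. Gain of signal versus DMSO vehicle control defines activity. Parallel SRB staining (0.1% after 10% TCA fixation, 560 nm) flags overt cytotoxicity.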

Read-out in test [11]: TIMP metallopeptidase inhibitor 1 (TIMP1), TIMP1 (gene 7076)
As to the kind of experiment: BSK_MyoF_TIMP1: BioMAP Diversity Plus: MyoF Assay for TIMP metallopeptidase inhibitor 1 (TIMP1) Biomarker Activity (AID 2284269). The conditions noted are these: primary human lung fibroblasts. The method, boiled down:
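TIMP-1 levels were determined by ELISA in human lung fibroblasts treated for 24 h. DMSO served as negative control and baseline for upward curve fitting.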

Read-out in test [12]: Monokine induced gamma interferon (MIG), CXCL9 (gene 4283)
As to the kind of experiment: BSK_KF3CT_MIG: BioMAP Diversity Plus: KF3CT Assay for Monokine induced gamma interferon (MIG) Biomarker Activity (AID 2284248). Particulars: primary human keratinocytes with fibroblasts. An outline of the steps:
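Human keratinocyte plus foreskin fibroblast primary co-culture dosed with test chemical for 24 h; MIG level measured by ELISA and fitted in the positive direction against DMSO as baseline.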

Read-out in test [13]: Collagen I, COL1A1 (gene 1277)
As to the kind of experiment: BSK_hDFCGF_CollagenI: BioMAP Diversity Plus: hDFCGF Assay for Collagen I Biomarker Activity (AID 2284250). Particulars: primary human foreskin fibroblasts. The method, boiled down:
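ELISA read-out of Collagen I in human dermal foreskin fibroblast cultures, 24 h after dosing. Gain of signal versus DMSO vehicle defines activity.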

Read-out in test [14]: Plasminogen activator inhibitor-1 (PAI1), SERPINE1 (gene 5054)
As to the kind of experiment: BSK_KF3CT_PAI1: BioMAP Diversity Plus: KF3CT Assay for Plasminogen activator inhibitor-1 (PAI1) Biomarker Activity (AID 2284252). Particulars: primary human keratinocytes with fibroblasts. An outline of the steps: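 Keratinocyte + dermal fibroblast co-culture (human primary); 24 h post-dose; PAI-1 by ELISA; gain-of-signal fit vs DMSO control.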

Read-out in test [15]: Interleukin-8 (IL8), CXCL8 (gene 3576)
As to the kind of experiment: BSK_KF3CT_IL8: BioMAP Diversity Plus: KF3CT Assay for Interleukin-8 (IL8) Biomarker Activity (AID 2284254). The conditions noted are these: primary human keratinocytes with fibroblasts. The method, boiled down:
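Human primary keratinocyte plus foreskin fibroblast co-culture dosed with test chemicals; IL-8 measured by ELISA 24 h after dosing. Activity fitted in the positive direction relative to DMSO negative control.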

Read-out in test [16]: Intercellular Adhesion Molecule 1 (ICAM1), ICAM1 (gene 3383)
As to the kind of experiment: BSK_BE3C_ICAM1: BioMAP Diversity Plus: BE3C Assay for Intercellular Adhesion Molecule 1 (ICAM1) Biomarker Activity (AID 2284278).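 Note: cell-surface ICAM-1 protein level quantified by ELISA.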 Particulars: primary human bronchial epithelial cells. An outline of the steps:
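ELISA read-out of ICAM-1 on human lung bronchial epithelial primary cells, 24 h post-dosing; positive-direction curve fit, DMSO = baseline. SRB total-protein staining of parallel cultures flagged overt cytotoxicity.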

Read-out in test [17]: Interferon-inducible T-cell alpha chemoattractant (ITAC), CXCL11 (gene 6373)
As to the kind of experiment: BSK_BE3C_ITAC: BioMAP Diversity Plus: BE3C Assay for Interferon-inducible T-cell alpha chemoattractant (ITAC) Biomarker Activity (AID 2284279). The conditions noted are these: primary human bronchial epithelial cells. An outline of the steps:
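The assay measures I-TAC levels by ELISA in human primary bronchial epithelial cell cultures 24 hours after chemical treatment. Values reflect signal increase over the DMSO baseline.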

Read-out in test [18]: Interleukin-8 (IL8), CXCL8 (gene 3576)
As to the kind of experiment: BSK_BE3C_IL8: BioMAP Diversity Plus: BE3C Assay for Interleukin-8 (IL8) Biomarker Activity (AID 2284280). The conditions noted are these: primary human bronchial epithelial cells. An outline of the steps:
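Primary human bronchial epithelial cells (BE3C system) were exposed to test chemical for 24 h, and IL-8 levels were then measured by ELISA. Activity was fitted in the positive (gain-of-signal) direction against a DMSO negative-control baseline.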

Read-out in test [19]: Epidermal growth factor receptor (EGFR), EGFR (gene 1956)
As to the kind of experiment: BSK_BE3C_EGFR: BioMAP Diversity Plus: BE3C Assay for Epidermal growth factor receptor (EGFR) Biomarker Activity (AID 2284281). The conditions noted are these: primary human bronchial epithelial cells. An outline of the steps:
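Human primary bronchial epithelial cells were exposed to compound for 24 h, and cell-surface EGFR was then quantified by ELISA. Activity was fitted in the positive direction against the DMSO vehicle baseline.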

Test [20] in a line: CCTE_Mundy_HCI_hNP1_Casp3_7: CCTE's Caspase-Glo 3/7 Assay in human neuroprogenitor cells for Apoptosis, Mundy Lab (AID 2284240). An outline of the steps:
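Apoptosis is scored by activated caspase-3/7 luminescence in WA09-derived neural progenitor cells, measured 26.5 h after chemical dosing. Values represent gain of signal relative to DMSO vehicle.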

Active and inactive are the calls of the source. Rule for the calls: active = hit-call score of the fitted dose curve at least 0.9, where 1 is the maximum; inactive = score below 0.9.

Consider 8 compounds from PubChem BioAssay (EPA / NIEHS).

Take `CC(C)(COC(=O)c1ccccc1)COC(=O)c1ccccc1`: the outcome in [1], in test [2], in [3], in test [4], in test [5] and in test [6] was inactive. For the same compound, the outcome in [7], in test [8], in [9], in test [10] and in test [11] was inactive.
One may read the AC50 as the midpoint of the concentration-response curve, whichever way the signal moves. For `CCCCC/C=C/C=C/C=O`, the AC50 was 32.2 µM (active) in [1]; 30.7 µM (active) in [2]; 31.6 µM (active) in test [3]; 31.4 µM (active) in test [4]; 36.8 µM (active) in test [5]; 10.5 µM (active) in test [6]. For the same compound, the concentration at half-maximal activity (AC50) in test [7] was 29.4 µM (active); in [9] it was 32 µM (active); in test [11], 34.2 µM (active). The outcome in test [8] and in test [10] was inactive.
Regarding `NCCNCCN`, the result in [12], in [13], in test [14], in test [15], in test [16] and in [17] was inactive. Besides, the outcome in test [18] and in [19] was inactive.
`Cc1cc(C2(c3cc(C)c(O)cc3C)OS(=O)(=O)c3ccccc32)c(C)cc1O`: the outcome in [12], in test [13], in test [14], in test [15], in test [16] and in [17] was inactive. In addition, the result in test [18] and in test [19] was inactive.
`O=C(O)c1cn(C2CC2)c2cc(N3CCNCC3)c(F)cc2c1=O`: the outcome in [1], in [2], in test [3], in test [4], in [5] and in test [6] was inactive. The result in test [7], in test [8], in [9], in test [10] and in [11] was inactive.
As for `CN(C)C(=N)N=C(N)N`, the compound was called inactive in [20].
For the compound `C[C@H]1C[C@@H]2[C@H]([C@@H](O)C[C@@]3(C)[C@H]2CC[C@]3(O)C(=O)CO)[C@@]2(C)C=CC(=O)C=C12`, the outcome in test [12], in [13], in test [14], in [15], in test [16] and in test [17] was inactive. Also, the outcome in [18] and in [19] was inactive.
For `C=C(C)C(=O)O[C@H]1C[C@@H]2CC[C@@]1(C)C2(C)C`, the AC50 in [1] is 31.9 µM (active); in test [3] it was 33.1 µM (active); in [5], 31.3 µM (active); in [6], 25 µM (active); in test [7] it was 29.5 µM (active); in test [9], 34.8 µM (active). Further, the AC50 in test [11] is 32.3 µM (active). In addition, the result in test [2], in test [4], in [8] and in test [10] was inactive.
